# Laboratory results published in the supplement of paper PMC8975748.
# Structures can show the parent of a compound that is named as a salt.
# Tested on: Saccharomyces cerevisiae BY4741 SeMeCo community
# Experiment: z-score of subpopulation abundance vs DMSO median, subpopulation auxotrophic for UM; higher = larger share of this subpopulation than in DMSO controls
# Conditions: 10 µM; 24 h; SM minimal medium; subpopulation (auxotrophy): UM
# Description: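 Fluorescent four-plasmid SeMeCo (self-establishing metabolically cooperating S. cerevisiae BY4741 community; plasmids pH-mRuby2, pL-mWasabi, pU-eCFP, pM-TagRFP657) was grown 24 h in minimal SM medium with each Selleck FDA-approved drug at 10 µM in 384-well plates. Cells were fixed and imaged by high-content confocal microscopy. For each auxotrophic subpopulation (and the prototroph), a z-score gives the deviation from the DMSO vehicle-control population median.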
row,SMILES,z-score of subpopulation abundance
1,C/C=C\c1ccc(O)c(OC)c1 [Isoeugenol],1.01
2,CCOC(=O)c1ccc(N)cc1 [Benzocaine hydrochloride],0.51
3,O=C1C(N(CO)C(=O)NCO)N(CO)C(=O)N1CO (stereo not given) [Diazolidinyl urea],-0.82
4,CCCCCCCCCC(=O)N[C@@H](Cc1c[nH]c2ccccc12)C(=O)N[C@H](CC(N)=O)C(=O)N[C@@H](CC(=O)O)C(=O)N[C@@H]1C(=O)NCC(=O)N[C@@H](CCCN)C(=O)N[C@@H](CC(=O)O)C(=O)N[C@H](C)C(=O)N[C@@H](CC(=O)O)C(=O)NCC(=O)N[C@H](CO)C(=O)N[C@@H]([C@H](C)CC(=O)O)C(=O)N[C@@H](CC(=O)c2ccccc2N)C(=O)O[C@@H]1C [Daptomycin],-0.81
5,OCc1ccccc1O[C@@H]1O[C@H](CO)[C@@H](O)[C@H](O)[C@H]1O [Salicin],-0.29
6,Oc1cccc(O)c1 [Resorcinol],-0.77
7,O=C(Nc1cccc(C2=NCCN2)c1)Nc1cccc(C2=NCCN2)c1 [Imidocarb dipropionate],-0.26
8,Cc1cnc(NC(=O)C2=C(O)c3ccccc3S(=O)(=O)N2C)s1 [Meloxicam],-0.26
9,CO/N=C(\C(=O)N[C@@H]1C(=O)N2C(C(=O)[O-])=C(C[N+]3(C)CCCC3)CS[C@H]12)c1csc(N)n1 [Cefepime Dihydrochloride Monohydrate],0.07
10,O=C(Nc1cc(Cl)cc(Cl)c1O)c1c(O)c(Cl)cc(Cl)c1Cl [Oxyclozanide],-1.83
11,CC(=O)OCC(CCn1cnc2cnc(N)nc21)COC(C)=O [Famciclovir],-0.68
12,O=C(O)c1cc(-c2ccc(F)cc2F)ccc1O [Diflunisal],-3.18
13,CCCN[C@H]1CCc2nc(N)sc2C1 [Pramipexole 2HCl Monohydrate],-0.95
14,CC(C)c1nc(N(C)S(C)(=O)=O)nc(-c2ccc(F)cc2)c1/C=C/[C@@H](O)C[C@@H](O)CC(=O)O [Rosuvastatin Calcium],2.31
15,CCN(CC)C(=O)N1CCN(C)CC1 [Diethylcarbamazine citrate],0.18
16,CCOC(=O)C1=C[C@]2(CC)CCCN3CCc4c(n1c1ccccc41)[C@@H]32 [Vinpocetine],1.1
17,O=C1CCc2ccc(OCCCCN3CCN(c4cccc(Cl)c4Cl)CC3)cc2N1 [Aripiprazole],0.58
18,CC(C)C(=O)Oc1ccc(CO)cc1[C@H](CCN(C(C)C)C(C)C)c1ccccc1 [Fesoterodine Fumarate],-0.82
19,CN(CCOc1ccc(NS(C)(=O)=O)cc1)CCc1ccc(NS(C)(=O)=O)cc1 [Dofetilide],0.1
20,Nc1ccc(S(=O)(=O)Nc2ncccn2)cc1 [Sodium sulfadiazine],-0.13

row,SMILES,z-score of subpopulation abundance
1,"CC[C@H](Nc1ncnc2[nH]cnc12)c1nc2cccc(F)c2c(=O)n1-c1ccccc1 [Idelalisib (CAL-101, GS-1101)]",0.34
2,Cc1ncc([N+](=O)[O-])n1CC(C)O (stereo not given) [Secnidazole],0.75
3,"CCC(=O)Oc1ccc2c(c1)CCC1C2CCC2(C)C(OC(=O)CC)CCC12 (stereo not drawn) [Estradiol dipropionate(17-Beta-Estradiol-3,17-Dipropionate)]",0.34
4,CN1[C@@H](CC(=O)c2ccccc2)CCC[C@H]1C[C@H](O)c1ccccc1 [Lobeline hydrochloride],0.92
5,CN(C)[C@@H](CCOc1cccc2ccccc12)c1ccccc1 [Dapoxetine HCl],-0.35
6,Cn1c([N+](=O)[O-])cnc1COC(N)=O [Ronidazole],-0.8
7,Cc1cccc(C)c1NC(=O)C1CCCCN1C (stereo not given) [Mepivacaine],0.24
8,Cc1c(-c2ccc(O)cc2)n(Cc2ccc(OCCN3CCCCCC3)cc2)c2ccc(O)cc12 [Bazedoxifene Acetate],0.36
9,CCC(=O)NS(=O)(=O)c1ccc(-c2c(-c3ccccc3)noc2C)cc1 [Parecoxib Sodium],0.8
10,Nc1nc2c(ncn2COCCO)c(=O)[nH]1 [Aciclovir],-0.79
11,CCCCC(=O)O[C@H]1CC[C@H]2[C@@H]3CCc4cc(O)ccc4[C@H]3CC[C@]12C [Estradiol valerate],0
12,CC[C@H]1OC(=O)C[C@@H](O)[C@H](C)[C@@H](O[C@@H]2O[C@H](C)[C@@H](O[C@H]3C[C@@](C)(O)[C@@H](O)[C@H](C)O3)[C@H](N(C)C)[C@H]2O)[C@@H](CC=O)C[C@@H](C)C(=O)/C=C/C(C)=C/[C@@H]1CO[C@@H]1O[C@H](C)[C@@H](O)[C@@H](OC)[C@H]1OC [Tylosin],0.88
13,"OCc1ccc(Cl)cc1Cl [2,4-dichlorobenzyl alcohol]",-0.17
14,CCOC(=O)C1=C(COCCN)NC(C)=C(C(=O)OC)[C@@H]1c1ccccc1Cl [Levamlodipine],-8.09
15,Cc1onc(-c2ccccc2)c1-c1ccc(S(N)(=O)=O)cc1 [Valdecoxib],-0.64
16,Cc1ccc(-c2cc(C(F)(F)F)nn2-c2ccc(S(N)(=O)=O)cc2)cc1 [Celecoxib],-0.75
17,O=C1NCC2(CCN(CCc3ccccc3)CC2)O1 [Fenspiride HCl],0.21
18,CCS(=O)(=O)CCn1c([N+](=O)[O-])cnc1C [Tinidazole],-0.43
19,CC[C@@]1(O)C(=O)OCc2c1cc1n(c2=O)Cc2cc3cc(O)ccc3nc2-1 [(S)-10-Hydroxycamptothecin],-0.98
20,CN1C(C(=O)Nc2ccccn2)=C(O)c2sc(Cl)cc2S1(=O)=O [Lornoxicam],0.21
